Results taken from PubChem BioAssay AID2391 (Southern Research Specialized Biocontainment Screening …, 2010).
Screen size: about 310,000 compounds; about 410 (0.13%) were called active. Not shown: some 2% with an inconclusive outcome. How the calls were made is not given here. Only a sample is shown. Potency and affinity values are given separately.

experiment: RSV antiviral activity via CPE protection, HEp-2 cells, primary 10 µM value included (AID 2391); conditions: RSV-induced CPE inhibition, at 10 µM, hits give high values

CPE inhibition, inactive:
COc1ccc(NC(=O)c2sc3nc(-c4cccnc4)ccc3c2N)cc1OC 1.58%, COc1ccc(-c2ccc3c(N)c(C(=O)c4ccc(OC)c(OC)c4)sc3n2)cc1 1.75%, O=C(Nc1nc(-c2ccccc2)cs1)c1cccc([N+](=O)[O-])c1C(=O)O 0.63%, CCCC(=O)Oc1ccc(C2NC(=O)c3ccccc3O2)cc1OC (configuration not stated) -0.32%, CCNS(=O)(=O)c1ccc(CCC(=O)NCc2ccccn2)cc1 -0.26%, CS(=O)(=O)N1N=C(c2ccco2)CC1c1ccc(Br)cc1 (configuration not stated) -1.1%, CCOc1c(Cl)cc(CNCc2ccccn2)cc1OC 0.14%, C/C(N)=C(/C#N)C(=O)COC(=O)CNS(=O)(=O)c1ccc(C)cc1 0.79%, C/C(N)=C(/C#N)C(=O)COC(=O)CNS(=O)(=O)c1c(F)cccc1F 1.63%, CCOC(=O)c1sc(=NC(=O)c2ccc(OC(C)C)cc2)n(C)c1C -0.02%, Cc1cc[n+](C(C)C(=O)c2ccc(Cl)cc2)cc1 (configuration not stated) 0.43%, COC(=O)C1=C(N)Oc2cc(C)n(Cc3ccccc3)c(=O)c2C1c1ccccc1 (configuration not stated) 3.61%, O=C(Nc1ccccc1N1CCN(C(=O)c2ccc(Cl)cc2)CC1)c1ccc(Br)cc1 10.3%, CN(C)C(=O)COC(=O)c1ccccc1OCC(=O)Nc1ccc(SC(F)F)cc1 0.56%, CC(C)(C)NC(=O)COC(=O)c1ccccc1Nc1ccc(SC(F)F)cc1 20.3%, Clc1cc2nc[nH]c2cc1Cl 2.89%, c1ccc2[nH]cnc2c1 3.25%, OCc1cn(-c2ccc(Cl)cc2)nn1 0.61%, COc1cc(NC(=O)C2CC(=O)N(CCc3ccc(F)cc3)C2)cc(OC)c1OC (configuration not stated) 1.32%, CCn1c2ccc(F)cc2c2nnc(NN)nc21 8.49%, CCCn1c2ccc(F)cc2c2nnc(NN)nc21 2.66%, Cc1nn(-c2ccccc2)cc1/C=N/NS(=O)(=O)c1ccccc1 0.36%, Cc1nc(-c2cccc(S(=O)(=O)N3CCOCC3)c2)cs1 2.05%, O=S(=O)(c1cccc(-c2csc(-c3cccnc3)n2)c1)N1CCOCC1 18.8%, CC(C)(C)c1ccc(C(=O)c2c[nH]c(C(=O)NCCCn3ccnc3)c2)cc1 15.1%, CC(C)[C@H](NC(=O)N1CCn2c1nc1ccccc12)C(=O)NCc1ccco1 5.22%, CC(C)[C@H](NC(=O)N1CCn2c1nc1ccccc12)C(=O)NCc1ccc(F)cc1 7.05%, COc1cc(C(=O)NNC(=O)COc2ccccc2Cl)ccc1OCC(=O)N1CCOCC1 0.6%, O=C(Nc1cccc(NC(=O)c2ccccc2Cl)c1)c1ccco1 2.07%, c1ccc(N2CCN(c3ncnc4scc(-c5cccs5)c34)CC2)cc1 12.1%, COc1ccccc1C(=O)NCCCNc1ccc([N+](=O)[O-])cc1 0.97%, CCn1c(=O)c2cc(C(=O)N(C)c3ccc(OC)cc3OC)sc2c2ccccc21 13.1%, CCn1c(=O)c2cc(C(=O)N(C)c3ccccc3F)sc2c2ccccc21 17.4%, Cc1ccc(-c2nn(-c3ccccc3)cc2CN(Cc2ccccc2)C(=O)c2ccco2)o1 22.2%, CCCCC(NC(=O)Cc1c(C)c2cc3c(C)c(C)oc3c(C)c2oc1=O)C(=O)O (configuration not stated) 1.13%, Cc1c(CC(=O)N[C@@H](C)C(=O)O)c(=O)oc2c(C)c3occ(-c4ccccc4)c3cc12 6.88%, COc1ccc(Cl)cc1N(C(C)C(=O)O)S(C)(=O)=O (configuration not stated) 1.24%, CC(C)COc1ccc(C(=O)NNC(=O)c2ccc(=O)[nH]c2)cc1 0.85%, CCCCn1c(N)c(N(CCOC)C(=O)c2cc(CC)c(C)s2)c(=O)[nH]c1=O 0.21%, COc1ccccc1N(Cc1ccccc1)S(=O)(=O)c1cccc(C(=O)Nc2ccc(C)cn2)c1 40.7%, COc1ccccc1N(Cc1ccccc1)S(=O)(=O)c1cccc(C(=O)Nc2ccccn2)c1 40.2%, Cc1ccc(N(CCC#N)C(=O)COC(=O)C2CCN(S(=O)(=O)c3ccc(C)c(C)c3)CC2)cc1 3.94%, COCCN(C(=O)CSc1nnc(-c2ccc(Cl)cc2)o1)c1c(N)n(CC(C)C)c(=O)[nH]c1=O 2.35%, CCN(CC)c1ccc(-c2nnc(SCC(=O)N(CCOC)c3c(N)n(CC(C)C)c(=O)[nH]c3=O)o2)cc1 8.83%, COc1cc(OC)c2c(C)cc(=O)oc2c1 0.35%, CCc1cc(=O)oc2cc(OC(C)=O)cc(OC(C)=O)c12 5.44%, CCOc1ccccc1N(CC(=O)N1CCC(C(N)=O)CC1)S(=O)(=O)c1ccc(SC)cc1 1.65%, Cc1ccc(Cl)cc1NC(=O)CSc1sc2c(O)cc(=O)[nH]c2c1C#N -0.05%, Cc1ccc(C)c(OCC(=O)NCC(c2ccco2)N2CCCCC2)c1 (configuration not stated) -1.03%, OCCOCCn1c(C(CO)Nc2nc(-c3ccc(Cl)cc3)cs2)nc2ccccc21 (configuration not stated) 9.48%, c1ccc(Nc2nc(-c3ccncc3)nc3ccccc23)cc1 4.52%, Fc1ccc(Nc2nc(-c3ccncc3)nc3ccccc23)cc1 4.4%, COc1ccc(C(=O)NCCn2cc(SCC(=O)NCC3CCCO3)c3ccccc32)cc1 (configuration not stated) 0.51%, Cc1ccc(NC(=O)C2CCN(S(=O)(=O)c3ccc(F)cc3)CC2)cc1 -1.19%, Cc1ccc(S(=O)(=O)N2CCC(C(=O)Nc3ccc(S(=O)(=O)N4CCCC4)cc3)CC2)cc1 0.34%, CC(NC(=O)c1ccccc1NC(=O)c1ccccc1)C(=O)N1CCOCC1 (configuration not stated) 3.72%, Cc1ccc2[nH]c3c(c2c1)CN(C)CC3 -0.58%, CN1CCc2[nH]c3ccc(C(=O)NN)cc3c2C1 -1.2%, CC(C)CNC(=O)c1cccc(NC(=O)Cc2ccc(Br)cc2)c1 15.3%, CCc1ccc(CC2S/C(=C(\C#N)C(C)=O)NC2=O)cc1 (configuration not stated) 6.6%, CC(=O)/C(C#N)=C1\NC(=O)C(Cc2ccc(F)cc2)S1 (configuration not stated) 12.6%, CC(=O)/C(C#N)=C1\NC(=O)C(Cc2cc(Cl)ccc2Cl)S1 (configuration not stated) 14%, CC(=O)/C(C#N)=C1\NC(=O)C(Cc2ccc(C)c(Cl)c2)S1 (configuration not stated) 15%, CC1CCCN(c2nc3c(c(=O)n(C)c(=O)n3C)n2CCSc2nc3ccccc3o2)C1 (configuration not stated) 1.2%, COc1ccccc1NC(=O)C(=O)NCC1COc2ccccc2O1 (configuration not stated) 5.12%, NS(=O)(=O)c1ccc(CCNC(=O)CSc2nc3ccccc3c(=O)n2CCC(=O)N2CCCCC2)cc1 0.56%, Cn1c(=O)c2[nH]c(-c3ccccc3O)nc2n(C)c1=O 9.42%, Cc1cc(=O)[nH]c(-c2ccccc2O)n1 0.17%, c1csc(-c2nc3ccccc3[nH]2)c1 4.14%, c1ccc(-c2nc(-c3cccs3)[nH]c2-c2ccccc2)cc1 1.1%, O=S(=O)(NC(=NCc1ccccc1)c1ccccc1F)c1ccccc1 0.88%, COc1ccc(CNC(=O)CN(Cc2ccc(F)cc2)C(=O)CCC(=O)Nc2nccs2)cc1 0.79%, CC(OC(=O)c1cccc([N+](=O)[O-])c1)C(=O)NCc1ccc2c(c1)OCO2 (configuration not stated) 2.66%, COCc1cc(C)nc(NC2CC(C)(C)NC(C)(C)C2)c1C#N -1.99%, Cn1c2ccccc2c2nnc(SCc3ccc4nonc4c3)nc21 -0.67%, CCCn1c2ccccc2c2nnc(SCC(=O)Nc3cc(C)on3)nc21 1.54%, C=CCn1c2ccccc2c2nnc(SCc3ccc4nonc4c3)nc21 3.57%, CCn1c2ccccc2c2nnc(SCC(=O)Nc3c(C)n(C)n(-c4ccccc4)c3=O)nc21 17.8%, Nc1nnc(COc2cccc(C(F)(F)F)c2)s1 1.04%, COC(=O)c1ccc(C(=O)OC)c(NC(=O)C2CC2)c1 1.03%, COc1ccc2cc(CN(CCCN3CCOCC3)Cc3nnnn3C3CCCC3)c(=O)[nH]c2c1 -0.3%, CCOc1ccccc1N(CC)C(=O)c1ccc2c(=O)n3c(nc2c1)CCCCC3 4.24%, Cc1c(Cl)ccc2c1NC(=O)C21NC(CCC(N)=O)[C@H]2C(=O)N(c3ccc(Cl)cc3)C(=O)[C@H]21 (some centres not stated) 2.04%, C[N+](C)(C)CC/C=C1/c2ccccc2CSc2ccccc21 -0.47%, C/C(=N\O)c1oc2ccc3c(C)cc(=O)oc3c2c1C 21.3%, Cc1ccc(/C(=N\O)c2oc3c(C)c4oc(=O)cc(C)c4cc3c2C)cc1 -1.6%, CCC(Cc1ccccc1)NC(=O)C1CC1 (configuration not stated) -0.41%, O=[N+]([O-])c1ccc(CN2CCN(c3ccc([N+](=O)[O-])cc3)CC2)cc1 8.04%, COc1ccc(CNC(=S)NCc2ccc(OC(C)C)cc2)cc1 3.45%, COc1ccc(Nc2ncccc2C(=O)O)cc1 -0.34%, CC(C)c1ccc(Nc2ncccc2C(=O)O)cc1 10.4%, CCOC(=O)c1c(C)nc2c(c1C)/C(=N/O)CC(C)(C)C2 5.56%
